# An excerpt weighted towards active compounds, which were near 12% of everything screened.
# BAZ2B inh: inhibitors of human BAZ2B bromodomain. AlphaScreen BAZ2B-H3K14Ac peptide displacement. Q9UIF8. Potency, µM (top dose mostly 114 µM), without a hit: at the top dose activity change, negative = inhibition, usual class: inhibitors. hit rate 4.4% among 360,000; further: potency means the concentration at half of the fitted maximal effect; on the % scale 0 is the no-effect control and ±100 the full control effect; nearly all actives have a fitted effect of over 60% in size
#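 Protein-peptide AlphaScreen: BAZ2B 50 nM, b-H3K14Ac 50 nM, 1x PBS pH 7.4 + 0.01% Tween-20. Preincubation 30 min RT; cpd 30 min RT (top 110 uM); beads 20 min RT, light-protected.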
# JMJD2A Tudor inh: JMJD2A Tudor domain (human) inhibition; O75164; AlphaScreen JMJD2A-Tudor / H3K4me3 peptide binding; Potency, µM (series often up to 114 µM), for the others: top-dose activity change, negative = inhibition, most hits filed as inhibitors; hit rate 4.4% among 390,000; further: potency means the concentration at half of the fitted maximal effect; on the % scale 0 is the no-effect control and ±100 the full control effect; nearly all actives have a fitted effect of over 50% in size
# PI5P4K alpha inh: PI5P4K alpha (human) kinase inhibition; P48426; PI5P4Kalpha enzyme, ADP-Glo luminescence, 60 min; stronger effect = lower value; max response, %; hit rate 1.2% among 330,000; AID 652105; active means max response of -50% or lower; inconclusive means between -30% and -50%; inactive means -30% or higher; further: value at the top dose of about 77 µM; on the % scale 0 is the no-effect control and ±100 the full control effect
#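 Compounds were pin-transferred onto PI5P4Kalpha and substrate in HEPES pH 7.4 buffer with EGTA, CHAPS and 5% DMSO. ATP (5 microM final) started the reaction, which ran 60 minutes at room temperature before ADP-Glo detection.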
# HP1b chromo inh: blocks HP1-beta chromodomain binding to methylated histone tails; Potency, µM (highest dose often 114 µM), for the others: top-dose activity change, negative = inhibition, hits mostly inhibitors; P83916; AlphaScreen HP1-beta / biotin-H3K9me3 peptide binding; hit rate 0.56% among 390,000; further: potency means the concentration at half of the fitted maximal effect; nearly all actives have a fitted effect of over 70% in size
# Target sequence (P83916 whole entry, looked up): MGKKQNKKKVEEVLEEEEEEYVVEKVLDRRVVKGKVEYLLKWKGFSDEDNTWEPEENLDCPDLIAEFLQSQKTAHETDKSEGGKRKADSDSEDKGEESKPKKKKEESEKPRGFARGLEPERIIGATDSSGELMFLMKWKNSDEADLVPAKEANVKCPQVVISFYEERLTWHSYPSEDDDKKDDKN
#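 Compound inhibition of the preformed complex between 50 nM HP1-beta and 50 nM biotinylated H3K9me3 peptide was read by AlphaScreen. Buffer was PBS pH 7.4 with 0.01% Tween-20. Incubations ran 30 min at room temperature, with 10 ug/mL donor/acceptor beads.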
# PLK1 PBD inh: PLK1 (human) polo-box domain binding inhibition. AID 720504. Plk1 PBD binding of FITC phosphopeptide, fluorescence polarization. hit rate 2.8% among 360,000. Potency, µM, inactives show max response, negative = inhibition, hits mostly inhibitors. P53350; further: potency means the concentration at half of the fitted maximal effect; series mostly up to about 57 µM; on the % scale 0 is the no-effect control and ±100 the full control effect; nearly all actives have a fitted effect of over 65% in size
# G9a inh: blocks human histone lysine methyltransferase G9a; AID 504332; Potency, µM (titrated, usually from 102 µM), without a hit: at the highest dose activity, negative = inhibition, hits mostly inhibitors; hit rate 8.8% among 350,000; G9a H3K9 monomethylation, AlphaScreen, 2 h; further: potency means the concentration at half of the fitted maximal effect; on the % scale 0 is the no-effect control and ±100 the full control effect; nearly all actives have a fitted effect of over 75% in size
# Target sequence (Q96KQ7 913-1193 limits assumed): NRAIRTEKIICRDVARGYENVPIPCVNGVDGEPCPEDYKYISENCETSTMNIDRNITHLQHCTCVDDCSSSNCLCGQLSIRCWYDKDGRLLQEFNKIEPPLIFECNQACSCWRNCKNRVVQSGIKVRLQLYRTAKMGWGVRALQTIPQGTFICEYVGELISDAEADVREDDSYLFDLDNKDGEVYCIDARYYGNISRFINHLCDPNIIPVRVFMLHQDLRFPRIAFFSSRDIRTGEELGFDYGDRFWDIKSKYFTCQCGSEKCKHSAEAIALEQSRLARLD
#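 Compounds were preincubated with 20 nM G9a for 15 min, after which biotinylated H3K9 peptide (500 nM) and SAM (20 uM) started a 2 h room-temperature reaction. Monomethylated product was quantified by antibody-based AlphaScreen chemiluminescence.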
# Starred values were filed as active, the others as inactive; ? = inconclusive; · = no result given; [ ] = remark or other dose. Unless noted, the call rests on the fitted dose curve; in most records, active means well fitted curve in the direction sought with a large enough effect; inconclusive means small, poorly fitted or top-dose-only effect, or another doubt; inactive means no such curve, though single readings can be large; an effect the other way counts as inactive or inconclusive.
SMILES,BAZ2B inh,JMJD2A Tudor inh,PI5P4K alpha inh,HP1b chromo inh,PLK1 PBD inh,G9a inh
CN(C(=O)COC(=O)c1ccc(S(=O)(=O)N2CCCCCC2)cc1)c1ccccc1,·,·,-4,·,0%,·
COc1ccc(CCNC(=O)C2CCN(S(=O)(=O)c3c(C)noc3/C=C/c3ccc(C)cc3)CC2)cc1OC,-1%,1%,·,26%[57 µM],·,-2%[59 µM]
CC(C)c1ccc(N(C(=O)c2snc(C(N)=O)c2N)C(C(=O)NCC2CCCO2)c2ccc(N(C)C)cc2)cc1 (centres undefined),22µM*,18µM*,3,?,-3%,13µM*
CC(=O)NC(=S)NNC(=O)CCc1ccccc1,-2%,?,-6,7%,?,8.9µM*
COc1ccccc1NC(=O)c1ncn(-c2ccccc2)n1,-5%,-6%,·,22%,·,-4%[59 µM]
Cc1ccc(S(=O)(=O)c2nc(C)oc2NCc2ccccc2)cc1,3%,·,·,·,·,8.9µM*
Cc1ccc2c(c1)c(C)c(C)n2CC(O)CN1CCOCC1 (centres undefined),1%,79µM*,1,10%,-22%,-22%[59 µM]
COc1cccc(CN2C(=O)N(c3ccc(C)cc3)C(=O)C2CC(=O)Nc2cc(OC)cc(OC)c2)c1 (centres undefined),-19%,-17%,·,30%,·,?
Cc1ccc(CSC2=NS(=O)(=O)c3ccccc32)cc1,·,-26%[57.1 µM],·,26%[57 µM],·,·
CCOc1ccc(NC(=O)CN2CCN(CC(=O)Nc3ccc(C(N)=O)cc3)CC2)cc1,2%,5%,6,32%,17%,50µM*
Cc1occc1C(=O)NNC(=O)Nc1ccc(Cl)c(Cl)c1,-4%,50µM*,-29,-8%,6.7µM*,0%[59 µM]
Cc1ccc(-n2ncc3c(Nc4cccc(C(F)(F)F)c4)ncnc32)cc1C,10%,-11%,·,58%,·,-5%[59 µM]
CS(=O)(=O)N1CCC2(CCCN(Cc3ccc(C#N)cc3)C2)CC1,·,·,·,·,·,-6%[12.7 µM]
O=C(Nc1ccccc1C(=O)NC1CCCCC1)c1ccccc1,-3%,14%,15,40%,3%,?
NCCCC[C@@H]1NC(=O)[C@H](CCC(=O)O)NC(=O)c2cc([N+](=O)[O-])cc(I)c2OCC[C@@H](C(N)=O)NC1=O,?,?,-2,-7%,-14%,32µM*
CC(C)C(=O)Nc1ccc2nc(SCC(=O)N3CCCC3)sc2c1,-16%,4%,·,41%,·,-2%[59 µM]
CCOC(=O)N(Cc1ccccc1)Cc1ccc(C(=O)N[C@@H](Cc2ccccc2)C(=O)O)cc1,·,-12%,-5,-6%,-3%,·
Cc1ccc(-c2cc(C(=O)N/N=C/C=C/c3ccccc3)n[nH]2)s1,0%,-32%,?,-15%,6.7µM*,9%[59 µM]
O=C(Nc1ccccc1Br)c1ccc(N2CCCC2=O)cc1,0%,-6%,-22,22%,-5%,1%[0.501 µM]
Cc1ccc(CNc2ccc(O)cc2)cc1,32µM*,50µM*,?,-73%,?,?
COc1ccc(CNc2cccnc2)c(OC)c1OC,·,-6%,-6,44%,10%,·
Cc1occc1C(=O)Nc1ccccc1C#N,1%,-10%,7,36%,-9%,·
CCc1c(C)sc(NC(=O)c2cc(CC(C)C)on2)c1C#N,-3%,6%,5,19%,15µM*,?
Cc1nn(C(C)C(=O)Nc2ccccc2Cl)c(=O)c2nn(-c3ccccc3)c(C)c12 (centres undefined),-11%,-21%,0,44%,-7%,·
O=C(NCc1ccco1)C(=S)N1CCCC1,-13%,0%,8,18%,-7%,32µM*
SMILES,BAZ2B inh,JMJD2A Tudor inh,PI5P4K alpha inh,HP1b chromo inh,PLK1 PBD inh,G9a inh
O=C(Nc1ccc(Br)cc1)c1ccc2c(c1)OCO2,-15%,-3%,0,41%,-13%,32%
Cc1noc(C)c1-c1nc(NCc2cccs2)c2ccccc2n1,·,·,·,·,·,-46%[0.501 µM]
Cc1ccc(S(=O)(=O)Nc2ccc(N=Nc3ccc(O)cc3)cc2)cc1,45µM*,?,-14,?,-7%,-19%[59 µM]
COc1cc(N(C)C)ccc1C=c1c2ccccc2n2c1cc(-c1ccccc1)[n+]2C,·,18µM*,?,?,?,·
Cc1ccc(/C=C/C(=O)OCC(=O)N2CC(=O)Nc3ccccc32)o1,?,56µM*,-29,-11%,27µM*,50µM*
O=c1[nH]c(CN2CCN(S(=O)(=O)c3ccc4ccccc4c3)CC2)nc2ccccc12,-5%,?,-7,24%,2%,21%
Cc1cccc(CNC(=O)c2ccc(NC(=O)N3CCSc4ccccc43)cc2)c1,-3%,-6%,·,29%,·,9%[59 µM]
CN(C(=O)COC(=O)C1COc2ccccc2O1)c1c(N)n(Cc2ccccc2)c(=O)[nH]c1=O (centres undefined),-1%,-15%,-6,22%,2%,45µM*
O=c1oc2ccccc2c2c1ccc1ccccc12,·,133%,-7,232%,-12%,·
S=C(NN=C(C1CC1)C1CC1)Nc1ccccc1,-6%,50µM*,-13,-10%,?,5.6µM*
CCN(CC(=O)Nc1ccc(NC(C)=O)cc1)C(=O)c1cccnc1Sc1ccc(C)c(C)c1,4%,-20%,1,-3%,1%,50µM*
COc1ccc([N+](=O)[O-])cc1NC(=S)NC(C)=O,-9%,?,-15,21%,27µM*,29%[12.7 µM]
